Sm TGR inh = inhibitors of Schistosoma mansoni thioredoxin glutathione reductase; Q962Y6; AID 485364; actives 3% (n = 360,000); Potency, µM (doses to about 114 µM), inactives show at the highest dose activity change, negative = inhibition, usual class: inhibitors; purified TGR, DTNB reduction, TNB absorbance 405 nm; further: potency means the concentration at half of the fitted maximal effect; nearly all actives have a fitted effect of over 60% in size
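TGR 20 nM + NADPH 100 uM (dispensed conc.), cpd preinc 15 min RT; start with NADPH (500 uM addition) then DTNB (15 mM addition). Kinetic TNB absorbance, 405 nm filter. Four-parameter Hill fit across titration.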
FMDV antiviral = foot and mouth disease virus antiviral activity; actives 1.2% (n = 410,000); Potency, µM (top dose mostly 57.9 µM), inactives show at the top dose activity change, negative = inhibition, hits mostly inhibitors; FMDV antiviral cell-based qHTS; calls by dose curve; tested in HEK293T cells; further: read-out not given here; potency means the concentration at half of the fitted maximal effect; nearly all actives have a fitted effect of over 45% in size
Tb PYK inh = T. brucei pyruvate kinase inhibition; TbPYK enzyme, Kinase-Glo Plus ATP luminescence, 45 min; Potency, µM (highest dose often 76.8 µM), for the others: at the highest dose activity, negative = inhibition, most hits filed as inhibitors; actives 0.12% (n = 410,000); further: potency means the concentration at half of the fitted maximal effect; nearly all actives have a fitted effect of over 50% in size
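Luminescence from Kinase-Glo Plus, added after a 45-minute room-temperature reaction, served as the end-point read-out. The enzyme and substrate were preincubated with compound before ADP (130 uM final) initiated turnover. Concentration-effect curves came from normalized qHTS data.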
FBPA Giardia inh = inhibitors of Giardia lamblia fructose-1,6-bisphosphate aldolase. A8B2U2. purified Giardia FBPA. Potency, µM (series often up to 59.6 µM), without a hit: at the highest dose activity, negative = inhibition, actives largely listed as inhibitors. actives 0.71% (n = 290,000); further: potency means the concentration at half of the fitted maximal effect; nearly all actives have a fitted effect of over 55% in size
Target sequence (A8B2U2 whole entry, looked up): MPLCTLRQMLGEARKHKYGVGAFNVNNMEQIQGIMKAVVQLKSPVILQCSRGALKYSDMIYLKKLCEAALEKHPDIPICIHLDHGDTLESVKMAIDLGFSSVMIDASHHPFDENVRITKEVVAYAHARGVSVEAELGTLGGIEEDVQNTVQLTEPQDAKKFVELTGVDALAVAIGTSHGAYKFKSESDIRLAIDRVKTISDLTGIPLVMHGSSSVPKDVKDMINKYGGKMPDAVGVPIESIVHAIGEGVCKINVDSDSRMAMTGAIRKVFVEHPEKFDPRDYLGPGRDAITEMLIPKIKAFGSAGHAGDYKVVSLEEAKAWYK
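40 nM FBPA preincubated 10 min at RT with compound (up to 57.5 uM final), then substrate plus GAPDH/TPI/NAD/arsenate coupling and diaphorase/resazurin added. Fluorescence read after 20 min at RT, 525/598 nm.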
HCMV inh = inhibitors of human cytomegalovirus; actives 4.5% (n = 410,000); activity change, negative = inhibition, % at 57.5 µM; HFF cells, HCMV-luciferase reporter, 72 h; stronger effect = lower value; in the data active means activity change below about -60%; inconclusive means no clear call, values can overlap the other calls; inactive means above about -39%
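Two-dose cell screen: HFF monolayers treated with compounds and infected with luciferase-expressing HCMV at 1 PFU/cell, 72 h at 37C, then lysed for luciferase measurement.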
RE007 growth inh = less growth of the S. pombe RE007 Vpr strain | S. pombe RE007 Vpr strain, BacTiter-Glo ATP luminescence, 24 h | Potency, µM (series often up to 92.2 µM), without a hit: at the highest dose activity change, negative = less growth, actives largely listed as inhibitors | actives 0.21% (n = 360,000); active means well fitted falling curve with a large enough effect; inconclusive means small, poorly fitted or top-dose-only effect; inactive means no such curve, though single readings can be large or run the other way; further: potency means the concentration at half of the fitted maximal effect; nearly all actives have a fitted effect of over 50% in size
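Fission yeast strain RE007, carrying one chromosomally integrated HIV-1 vpr copy, was seeded at OD 0.01 in PMG+AL medium with 23 nL pinned compound. After 24 h at 30 °C and 99% humidity, viability was read by BacTiter-Glo luminescence.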
Active calls of the source: *; ? = inconclusive; / = no result given; + = active, no number; [ ] = remark or other dose. In the library only some 7.7% were active in any assay of this set; here they are far more common. Unless noted, the call rests on the fitted dose curve; in most records, active means well fitted curve in the direction sought with a large enough effect; inconclusive means small, poorly fitted or top-dose-only effect, or another doubt; inactive means no such curve, though single readings can be large; an effect the other way counts as inactive or inconclusive. On the % scale 0 is the no-effect control and ±100 the full control effect.

SMILES	Sm TGR inh	FMDV antiviral	Tb PYK inh	FBPA Giardia inh	HCMV inh	RE007 growth inh
O=C(NCC1CCCO1)c1ccc2c(c1)N(Cc1ccccc1)C(=O)CS2 (stereo not given)	-11%	-18%	-5%	3%	-74*	0%
COc1ccc(C(=O)Nc2nc3c(s2)Cc2c(Br)ccc(OC)c2-3)cc1OC	-18%	-22%	-1%	/	-29	/
O=C(Nc1nccs1)c1ccc(S(=O)(=O)NCc2cccs2)cc1	0%	/	0%	2%	?	3%
C[C@H]1CN([C@@H](C)CO)C(=O)CCCn2cc(nn2)CO[C@@H]1CN(C)S(=O)(=O)c1cn(C)cn1	/	/	/	/	11	/
COc1cccc(C(=O)Nc2nc(-c3nnn(-c4cc(C)ccc4C)c3C)ns2)c1	2%	?	-2%	/	-12	/
COc1ccc(C)cc1NC(=O)CSc1nnc(COc2ccccc2)n1Cc1ccco1	?	-36%	-1%	3%	43	15%
CC1=NOC(=O)/C1=C/c1ccc(O)c(Br)c1	0%	25µM*	-3%	-19%	22	-6%
COc1ccc(CNc2nc(-c3ccc4c(c3)OCO4)nc3ccccc23)c(OC)c1	/	5%	/	-1%	/	/
CC(=O)C1=C(c2ccc(Cl)c(Cl)c2)N(C(C)=O)n2c(nnc2C2CCCCC2)S1	2%	-14%	-3%	/	33	/
COc1ccccc1-c1cc(C(F)(F)F)nc(S(=O)(=O)CCCC(=O)N2CCCCC2C)n1 (stereo not given)	22µM*	7.9µM*	-3%	0%	14	-16%
O=C(COC(=O)/C=C/c1ccco1)Nc1ncc(Cl)cc1Cl	45µM*	11%	-7%	1%	49	-1%
COc1ccc(NC(=O)C2Cc3c(-c4ccccc4Oc4ccccc4)ccnc3O2)cc1OC (stereo not given)	/	25µM*	3%	/	-76*	17%
FC(F)(F)c1cccc(-c2cnc3ccc(C4CC4)nn23)c1	/	/	/	/	-82*	/
O=C(NCc1ccccc1)C1=C[C@@H](c2ccccc2)C[C@@H](OCc2ccc(CO)cc2)O1	50µM*	17%	0%	?	10	-12%
CCOC(=O)C(NCc1ccccc1)(NC(=O)c1ccccc1)C(F)(F)F (stereo not given)	0%	-9%	8%	5%	-6	-2%
Cc1ccccc1N(C(=O)Cn1nnc2ccccc21)C(C(=O)NCc1ccco1)c1ccncc1 (stereo not given)	?	55%	0%	-15%	-35	14%
COc1ccc(C)cc1NC(=O)c1c2c(nc3ccccc13)C(=O)N(C1CCCCC1)C2	1%	-22%	1%	/	-32	/
CCOC(=O)c1c(NC(=O)C2c3ccccc3Oc3ccccc32)sc(C(C)=O)c1C	5%	/	12%	-9%	-82*	-10%
Cc1c(C(=O)OC2CCCCC2)[nH]c2c1C(=O)CC(c1ccccc1)C2 (stereo not given)	8%	-24%	-2%	/	-8	/
COc1ccc([N+](=O)[O-])cc1NC(=O)Nc1ccc(OC)c(OC)c1	-1%	35µM*	-1%	-20%	-72*	-20%
Cc1ccc(NC(=O)c2ccc([N+](=O)[O-])s2)cc1S(=O)(=O)N1CCOCC1	/	?	0%	/	-94*	8%
CC[C@H](C)[C@@H]1NC(=O)CNC(=O)c2csc(n2)[C@H](C(C)(C)O)OC(=O)C(C)(C)[C@H](CCCC(C)(Cl)Cl)OC(=O)c2csc1n2	/	-14%	0%	/	-79*	?
CC(C)(C)OC(=O)NCc1ccc(CNC(=O)c2nc[nH]c2C(=O)N2CCN(C(=O)OC(C)(C)C)CC2)cc1	-20%	20µM*	-1%	/	-28	-5%
CCOC(=O)C1=C(c2ccccc2)NC(SC)=C(C#N)C1c1ccco1 (stereo not given)	35µM*	-29%	0%	-15%	36	-10%
Cc1ccc(S(=O)(=O)Cc2ccc(C(=O)N3CCC4(CC3)OCCO4)o2)cc1	22µM*	-4%	4%	1%	91	0%
SMILES	Sm TGR inh	FMDV antiviral	Tb PYK inh	FBPA Giardia inh	HCMV inh	RE007 growth inh
COC(=O)N(Cc1ccccc1NC(=O)OC(C)(C)C)C(C(=O)NC1CCCC1)C(=O)c1c(C)cc(C)cc1C (stereo not given)	/	/	/	/	-37	/
CCOC(=O)C1=CCN(S(=O)(=O)c2cccc(Cl)c2)C1c1ccc(Cl)cc1 (stereo not given)	/	/	/	/	-20	/
CCCC(=O)NC(c1cccc([N+](=O)[O-])c1)c1ccc2cccnc2c1O (stereo not given)	/	0%	-13%	/	-98*	-23%
Nc1[nH]n2c(=O)cc(-c3ccccc3)nc2c1N=Nc1ccccc1	3%	-22%	-6%	3%	-79*	13%
COc1ccccc1NC(=O)COC(=O)c1ccc(S(=O)(=O)NCc2ccco2)cc1	?	-8%	-1%	0%	40	-27%
COc1ccccc1-c1cc2c(Nc3ccc(N4CCN(C)CC4)cc3)nccc2[nH]1	/	/	/	/	19	/
O=C(C1CCCN(C2CC(=O)N(c3ccc(Cl)cc3)C2=O)C1)N1CCCC1 (stereo not given)	40µM*	-4%	3%	/	-17	5.6µM*
Cc1ccc2nc(/N=C(\N)NC(=O)NC3CCCCC3)nc(C)c2c1	10%	?	2%	4%	-65*	0%
COc1ccc(OC)c(-c2nnc3n(Cc4ccc(C)cc4)c(=O)c4ccccc4n23)c1	0%	?	-8%	/	-31	/
O=C(CSc1nccn1-c1cccc(Cl)c1)Nc1cccc2ccccc12	2%	-14%	-9%	/	-63*	/
Nc1c(-c2nc(-c3ccccc3Cl)no2)nnn1-c1ccccc1F	-2%	55%	-4%	/	69	/
Cc1cccc(-c2ccc3ncnc(N(C)Cc4ccco4)c3c2)c1	5%	/	/	/	/	/
Cc1ccc2[nH]c3c(c2c1)CN(C(=O)CN1CCCc2ccccc21)CC3	32µM*	16%	3%	2%	9	-3%
CCOC(=O)C(NCc1ccc2c(c1)OCO2)(NC(=O)c1ccccc1)C(F)(F)F (stereo not given)	0%	-20%	1%	-1%	-61*	-16%
Cc1ccc(OCCCN2CCC(C(O)(c3ccccc3)c3ccccc3)CC2)cc1	/	-27%	-8%	/	-18	-5%
O=c1c2ccccc2nc(/C=C/c2ccc(O)cc2)n1CCc1ccccc1	-11%	35µM*	-1%	-10%	?	-12%
N#Cc1ccccc1NC(=O)Nc1ccc(Cl)cc1	2%	6%	5%	9%	-21	-4%
c1ccc2c(NCCN3CCOCC3)nc(-c3ccoc3)nc2c1	/	9%	/	0%	/	/
O=C(Nc1ccc2c3c(cccc13)CC2)c1cccc([N+](=O)[O-])c1	-5%	-16%	-18%	-9%	-61*	-25%
CCCn1c2ccc(F)cc2c2nnc(SCCN(CC)CC)nc21	3%	-22%	-1%	/	2	/
C/C(CCc1oc2ccc(Cl)cc2c1-c1ccc(C)o1)=N\O	25µM*	-14%	-9%	-8%	3	-26%
Cc1nn(C)c(Oc2ccccc2)c1CCNS(=O)(=O)c1ccc(Cl)cc1	4%	-13%	1%	-2%	-75*	4%
CCN(CC)CCNC(=O)c1ccc2c(=O)n3nc(Nc4ccccc4OC)sc3nc2c1	0%	-10%	-8%	/	-101*	/

High-throughput results: PubChem BioAssay, National Center for Advancing Translational Sciences (NCATS)
